PLK1 PBD inh: qHTS for Inhibitors of PLK1-PDB (polo-like kinase 1 - polo-box domain): Primary Screen. 360,000 tested, 2.8% active. Potency, µM, for inactives: max response, negative = inhibition, hits mostly inhibitors. Serine/threonine-protein kinase PLK1 (Homo sapiens), P53350. Plk1 PBD binding of FITC phosphopeptide, fluorescence polarization; note: potency is the fitted concentration of half-maximal effect; series mostly up to about 57 µM; % is set by controls: 0 for no effect and ±100 for the full control effect; nearly all actives have a fitted effect of over 65% in size
G9a inh: qHTS Assay for Inhibitors of Histone Lysine Methyltransferase G9a; Histone-lysine N-methyltransferase EHMT2 (Homo sapiens), Q96KQ7; G9a H3K9 monomethylation, AlphaScreen, 2 h; Potency, µM (highest dose often 102 µM), inactives show at the highest dose activity, negative = inhibition, actives largely listed as inhibitors; 350,000 tested, 8.8% active; AID 504332, 2011; note: potency is the fitted concentration of half-maximal effect; % is set by controls: 0 for no effect and ±100 for the full control effect; nearly all actives have a fitted effect of over 75% in size
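Signal arises when biotinylated H3K9 peptide, once monomethylated, bridges streptavidin donor and antibody-captured acceptor beads. Enzyme at 20 nM was preincubated 15 min with test compounds; peptide 500 nM and SAM 20 uM then reacted for 2 h.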
PI5P4Ka inh: qHTS for Inhibitors of phosphatidylinositol 5-phosphate 4-kinase (PI5P4K); Phosphatidylinositol 5-phosphate 4-kinase type-2 alpha (Homo sapiens), P48426; PI5P4Kalpha enzyme, ADP-Glo luminescence, 60 min; stronger effect = lower value; max response, %; 330,000 tested, 1.2% active; AID 652105, 2013; active = max response of -50% or lower; inconclusive = between -30% and -50%; inactive = -30% or higher; note: value at the top dose of about 77 µM; % is set by controls: 0 for no effect and ±100 for the full control effect
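Enzyme plus substrate dispensed, test compounds pinned in, then ATP (5 microM final) added. After 60 min at RT, ADP-Glo reagent 1 for 45 min and reagent 2 for 30 min preceded luminescence imaging.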
HP1b chromo inh: HTS for Inhibitors of HP1-beta Chromodomain Interactions with Methylated Histone Tails; Chromobox protein homolog 1 (Homo sapiens), P83916; AlphaScreen HP1-beta / biotin-H3K9me3 peptide binding; Potency, µM (doses to about 114 µM), inactives show at the highest dose activity change, negative = inhibition, usual class: inhibitors; 390,000 tested, 0.56% active; AID 540317, 2011; note: potency is the fitted concentration of half-maximal effect; nearly all actives have a fitted effect of over 70% in size
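Compound inhibition of the preformed complex between 50 nM HP1-beta and 50 nM biotinylated H3K9me3 peptide was read by AlphaScreen. Buffer was PBS pH 7.4 with 0.01% Tween-20. Incubations ran 30 min at room temperature, with 10 ug/mL donor/acceptor beads.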
BAZ2B block: qHTS Assay for Inhibitors of BAZ2B; 360,000 tested, 4.4% active; AID 504333, 2011; Bromodomain adjacent to zinc finger domain protein 2B (Homo sapiens), Q9UIF8; Potency, µM (top dose mostly 114 µM), for the others: at the highest dose activity change, negative = inhibition, hits mostly inhibitors; AlphaScreen BAZ2B-H3K14Ac peptide displacement; note: potency is the fitted concentration of half-maximal effect; % is set by controls: 0 for no effect and ±100 for the full control effect; nearly all actives have a fitted effect of over 60% in size
Target sequence (Q9UIF8 whole entry, looked up, the tested form may be a part): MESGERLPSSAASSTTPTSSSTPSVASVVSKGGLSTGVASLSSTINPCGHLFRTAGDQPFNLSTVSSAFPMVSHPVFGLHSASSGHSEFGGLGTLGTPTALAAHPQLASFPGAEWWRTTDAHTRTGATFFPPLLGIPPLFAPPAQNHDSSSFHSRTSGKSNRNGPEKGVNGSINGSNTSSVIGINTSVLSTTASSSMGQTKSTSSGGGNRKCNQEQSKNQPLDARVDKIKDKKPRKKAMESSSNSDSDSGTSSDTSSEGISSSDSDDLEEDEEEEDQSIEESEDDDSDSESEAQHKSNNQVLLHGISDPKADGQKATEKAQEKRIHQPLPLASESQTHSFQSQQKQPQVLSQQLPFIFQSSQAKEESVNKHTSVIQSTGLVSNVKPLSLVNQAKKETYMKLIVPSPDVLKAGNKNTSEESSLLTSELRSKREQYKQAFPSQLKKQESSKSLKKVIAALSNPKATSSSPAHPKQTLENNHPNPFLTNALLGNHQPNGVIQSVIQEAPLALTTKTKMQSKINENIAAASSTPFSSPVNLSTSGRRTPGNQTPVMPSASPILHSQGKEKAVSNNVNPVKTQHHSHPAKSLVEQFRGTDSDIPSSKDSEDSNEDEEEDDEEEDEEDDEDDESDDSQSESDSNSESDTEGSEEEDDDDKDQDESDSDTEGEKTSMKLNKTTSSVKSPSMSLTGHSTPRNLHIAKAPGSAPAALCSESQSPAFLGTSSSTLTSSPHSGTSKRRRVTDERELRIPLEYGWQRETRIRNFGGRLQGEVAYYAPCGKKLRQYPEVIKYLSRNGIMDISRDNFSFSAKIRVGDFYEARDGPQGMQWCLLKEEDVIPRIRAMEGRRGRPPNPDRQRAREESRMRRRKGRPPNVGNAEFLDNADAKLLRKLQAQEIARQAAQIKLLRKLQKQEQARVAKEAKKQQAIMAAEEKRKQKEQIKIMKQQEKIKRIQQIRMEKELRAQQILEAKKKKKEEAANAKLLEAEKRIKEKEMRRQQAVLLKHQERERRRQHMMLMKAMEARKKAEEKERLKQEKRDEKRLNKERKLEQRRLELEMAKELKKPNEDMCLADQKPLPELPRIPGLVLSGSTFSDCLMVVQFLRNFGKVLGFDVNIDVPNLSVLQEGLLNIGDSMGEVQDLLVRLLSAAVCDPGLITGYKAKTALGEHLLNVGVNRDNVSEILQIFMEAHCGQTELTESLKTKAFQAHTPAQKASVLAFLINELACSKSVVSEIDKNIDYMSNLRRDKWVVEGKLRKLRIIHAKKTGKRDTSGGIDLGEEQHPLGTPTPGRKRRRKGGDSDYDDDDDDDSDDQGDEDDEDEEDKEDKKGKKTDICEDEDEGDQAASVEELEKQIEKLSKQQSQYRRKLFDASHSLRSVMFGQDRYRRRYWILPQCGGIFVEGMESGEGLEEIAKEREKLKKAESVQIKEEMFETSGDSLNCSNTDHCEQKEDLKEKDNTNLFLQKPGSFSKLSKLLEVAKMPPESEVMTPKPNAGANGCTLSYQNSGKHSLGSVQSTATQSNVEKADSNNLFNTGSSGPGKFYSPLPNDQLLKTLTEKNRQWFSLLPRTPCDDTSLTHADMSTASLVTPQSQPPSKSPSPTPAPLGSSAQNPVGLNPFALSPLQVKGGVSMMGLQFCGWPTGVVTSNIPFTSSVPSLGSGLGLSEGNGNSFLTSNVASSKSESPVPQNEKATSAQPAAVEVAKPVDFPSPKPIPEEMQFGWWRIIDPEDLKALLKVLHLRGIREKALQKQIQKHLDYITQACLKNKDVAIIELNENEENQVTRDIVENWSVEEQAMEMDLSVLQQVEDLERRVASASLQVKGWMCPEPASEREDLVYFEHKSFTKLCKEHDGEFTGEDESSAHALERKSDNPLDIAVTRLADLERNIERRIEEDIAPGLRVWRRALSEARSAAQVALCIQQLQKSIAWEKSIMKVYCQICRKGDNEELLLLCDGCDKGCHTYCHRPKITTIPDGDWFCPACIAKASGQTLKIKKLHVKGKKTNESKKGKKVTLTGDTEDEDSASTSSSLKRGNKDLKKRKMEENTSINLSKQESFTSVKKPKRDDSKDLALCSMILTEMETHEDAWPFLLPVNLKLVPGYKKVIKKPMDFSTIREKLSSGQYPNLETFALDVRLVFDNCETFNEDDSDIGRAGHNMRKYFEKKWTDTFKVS
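AlphaScreen luminescence quantifies BAZ2B engagement of H3K14Ac peptide; the protein and biotinylated peptide are both at 50 nM final, buffer PBS pH 7.4 with 0.01% Tween-20, all steps at room temperature.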
JMJD2A Tudor inh: qHTS Assay for Inhibitors of JMJD2A-Tudor Domain. 390,000 tested, 4.4% active. Lysine-specific demethylase 4A (Homo sapiens), O75164. AlphaScreen JMJD2A-Tudor / H3K4me3 peptide binding. Potency, µM (top dose mostly 114 µM), without a hit: top-dose activity change, negative = inhibition, hits mostly inhibitors. AID 504339, 2011; note: potency is the fitted concentration of half-maximal effect; % is set by controls: 0 for no effect and ±100 for the full control effect; nearly all actives have a fitted effect of over 50% in size
* hit, by the source's call; ? = inconclusive; · = not tested or not shown; [ ] = another dose, or the depositor's remark. In the library only some 12% were active in any assay of this set; here they are far more common. Unless noted, calls come from the whole dose curve; as a rule, active = well fitted curve in the direction sought with a large enough effect; inconclusive = small, poorly fitted or top-dose-only effect, or another doubt; inactive = no such curve, though single readings can be large; an effect the other way counts as inactive or inconclusive.

SMILES	PLK1 PBD inh	G9a inh	PI5P4Ka inh	HP1b chromo inh	BAZ2B block	JMJD2A Tudor inh
O=C(NNc1nc2cc3c(cc2s1)OCO3)c1ccccc1	-7%	28µM*	-16	28%	-6%	-18%
Cc1c(NC(=O)c2cc(-c3ccc(O)cc3)on2)c(=O)n(-c2ccccc2)n1C	-6%	-6%	-14	87%	-1%	-4%[11.4 µM]
CC(C)N(C)C1=CC(=O)C(N(C)C(C)C)=CC1=O	-12%	·	4	-13%	·	-22%
CCc1ccccc1N(CC(=O)NC(C)C)C(=O)CCC(=O)Nc1nccs1	-5%	17%	-7	38%	?	-16%
O=C(Nc1ccc(C(=O)O)cc1)/C(=C\c1ccco1)NC(=O)c1ccccc1	-13%	·	-9	29%	-26%	-13%
C[C@@H]1NC(=O)c2cc([N+](=O)[O-])cc(I)c2OCC[C@@H](C(N)=O)NC(=O)[C@H](CCC(=O)O)NC1=O	·	28µM*	·	·	?	·
Cn1c(CN2CCCC2)nc2cc(NS(=O)(=O)c3ccccc3)ccc21	-3%	-15%[59 µM]	·	24%	-2%	-22%
COc1ccc(-c2[nH]c(-c3cc(OC)c4c(c3)OCO4)nc2-c2ccccc2)cc1	5%	40µM*	2	?	?	?
COc1cc(/C=C/c2nc3ccccc3s2)cc(OC)c1O	33%	50µM*	-5	17%	?	-7%
O=C(CSc1nnc(-c2cccc(S(=O)(=O)N3CCCCC3)c2)o1)NCCC1=CCCCC1	21µM*	-34%	4	-11%	-7%	-36%[57.1 µM]
Cc1csc(NC(=O)CSc2ccccc2F)n1	-5%	1%	3	25%	-2%	-16%
Cc1cc(C)cc(N2CC(c3nc(-c4cccc(Cl)c4)no3)CC2=O)c1 (stereo not drawn)	·	39%[59 µM]	·	58%	2%	14%
CCOc1ccc(NC(=O)CN2CCN(c3ccc(Cl)cc3)CC2)cc1	·	-3%[12.7 µM]	·	22%	-14%	-4%
O=C1NC[C@@H](CCCCN2CCN(CCc3ccccc3)C(=O)C2=O)N(CC2CCCCC2)C1=O	-3%	·	-4	·	·	·
C#CCOCCOCCOCCNc1nc(N2CCN(C(=O)[C@H](CCC(=O)O)n3cc(CN)nn3)CC2)nc(N2CCN(C(=O)[C@H](CCCCN)n3cc([C@@H](N)CC(N)=O)nn3)CC2)n1	-14%	·	-6	46%	·	56µM*
Cc1ccccc1NC(=O)C1c2cccc[n+]2CC(=O)N1c1c(C)cccc1C (stereo not drawn)	?	5.6µM*	?	?	45µM*	50µM*
O=C1NCCCC1C(=O)N/N=C/c1cc([N+](=O)[O-])ccc1O (stereo not drawn)	-15%	47%[12.7 µM]	-19	16%[57 µM]	50µM*	40µM*
O=[N+]([O-])c1cc(-c2ccc(/C=N/c3nc4ccccn4c3-c3ccco3)o2)ccc1Cl	-3%	13µM*	?	-17%	45µM*	?
O=C(OCC#CCSc1nnc(-c2cccc3ccccc23)s1)c1cccs1	·	5%[12.7 µM]	·	·	1%	·
COc1cc(-c2noc(-c3ccccc3C(=O)NCc3ccco3)n2)cc(OC)c1OC	-9%	40µM*	1	-4%	-24%	-16%
Clc1ccc(Cn2c(/C=C/c3ccco3)nc3ccccc32)cc1	-9%	3.2µM*	-78*	?	56µM*	-26%
CC(=O)Nc1ccc(NC(=O)C(C)Sc2nnc(C3CC3)n2-c2ccccc2)cc1 (stereo not drawn)	1%	-7%[59 µM]	-8	36%	-2%	-22%
CCOc1c(C)cc2[nH]c(CCC(=O)O)nc2c1C	-5%	13µM*	-8	29%	-3%	-6%
O=[N+]([O-])c1ccc(-c2csc(N/N=C/c3cccnc3)n2)cc1	-12%	·	-15	4%	?	-17%
C=CCOn1c(=O)c(-c2ccc(OC)c(OC)c2)[n+]([O-])c2ccccc21	?	8.9µM*	-9	-23%	-38%	89µM*
SMILES	PLK1 PBD inh	G9a inh	PI5P4Ka inh	HP1b chromo inh	BAZ2B block	JMJD2A Tudor inh
Cc1ccc(/C=N/NC(=O)c2nnn(-c3nonc3N)c2CSc2ccccc2)cc1	-1%	·	0	43%	-3%	-10%
CCOc1ccc(C(C)=O)cc1N1C(=O)C2C3C=CC(O3)C2C1=O (stereo not drawn)	27µM*	?	·	28µM*	?	20µM*
O=C(CSCCc1ccccn1)Nc1cccnc1Cl	-1%	-3%[59 µM]	·	23%	-3%	-9%
CN(C)c1ccc(/C=N/Nc2ccc(-n3ccnc3)nn2)cc1	-14%	?	-12	-1%	18µM*	?
Cc1cc(C)c(S(=O)(=O)c2ccccc2)c(OC(=O)c2c(Cl)cccc2Cl)n1	-11%	19%[59 µM]	-2	13%	2%	-16%
O=c1ccn(Cc2ccccc2)c(SCc2ccccc2)n1	-12%	·	-2	23%	·	-10%
COc1cccc(-c2c(C(=O)O)cc(O)c3ccc(OC)cc23)c1	1%	·	6	30%[57 µM]	·	-7%
O=C(NCc1ccc(Cl)nc1)c1csc([C@@H]2C[C@H](O)[C@@H](CO)O2)n1	-10%	·	0	·	·	·
CNC(=O)/C(C#N)=C/c1c(N2CCN(c3ccc(OC)cc3)CC2)nc2c(C)cccn2c1=O	-6%	1%[2.33 µM]	-3	?	40µM*	50µM*
COc1cc(OC)c(OC)cc1/C=C1\CC(C)C/C(=C\c2cc(OC)c(OC)cc2OC)C1=O (stereo not drawn)	31%	32µM*	11	?	11µM*	20µM*
O=C1CCC/C(=N\NC(=O)c2ccc(NS(=O)(=O)c3ccc(Br)cc3)cc2)C1	-5%	79µM*	-22	37%	-6%	-3%
O=C(NCCc1ccccc1)c1ccc2c(c1)S(=O)(=O)N=C1CCCCCN12	3%	-8%[2.33 µM]	-2	45%	17%	6%
O=C(O)c1cccc(Sc2ccc(Br)cc2C(=O)O)c1	-12%	5%[2.33 µM]	-4	29%	-10%	-16%
